{
  "source": "ChEMBL document CHEMBL3988442",
  "about": "“University of Dundee, Small-Polar-MMV Screening Library” (2021)",
  "note": "Screen size: about 69,000 compounds; about 420 (0.61%) showed an effect of 50% or more. Only a selection was taken, and strong results are over-represented in it overall.",
  "data": [
    {"biological_target": "T1, Histidine--tRNA ligase (Leishmania infantum) (UniProt A4I591)", "T1 sequence (whole entry)": "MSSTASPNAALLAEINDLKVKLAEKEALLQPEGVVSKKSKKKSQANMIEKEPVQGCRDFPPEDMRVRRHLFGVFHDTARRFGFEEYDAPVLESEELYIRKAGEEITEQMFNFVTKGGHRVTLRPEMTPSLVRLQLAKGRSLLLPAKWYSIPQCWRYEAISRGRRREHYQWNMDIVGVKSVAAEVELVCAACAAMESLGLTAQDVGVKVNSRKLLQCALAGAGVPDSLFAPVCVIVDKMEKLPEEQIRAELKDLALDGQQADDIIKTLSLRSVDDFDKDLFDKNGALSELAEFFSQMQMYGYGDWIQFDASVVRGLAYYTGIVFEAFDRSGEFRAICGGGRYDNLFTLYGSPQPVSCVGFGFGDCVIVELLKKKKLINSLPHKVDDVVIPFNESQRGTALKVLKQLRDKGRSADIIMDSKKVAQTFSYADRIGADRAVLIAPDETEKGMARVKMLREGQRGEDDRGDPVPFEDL", "assay": "Leishmania infantum Histidine tRNA synthetase (LdHisRS)", "format": "functional", "parameters": "scale not given: in the data most compounds retested in dose-response had high values", "details": "30 µM", "units": {"Percent Effect": "%"}, "values": [
      {"smiles": "O=C(c1ccoc1)N1C[C@@H]2OCCN(c3ncccn3)[C@@H]2C1", "Percent Effect": 15.3},
      {"smiles": "COc1cc(N2C[C@H](C(=O)N3CCCC3)[C@@H]3CCO[C@@H]3C2)ncn1", "Percent Effect": 8.06},
      {"smiles": "O=C(c1ccco1)N1CCO[C@@H]2CN(c3ccccn3)CC[C@@H]2C1", "Percent Effect": 17.5},
      {"smiles": "COCCN1C(=O)CC[C@]12CC[C@@H](NC(=O)c1cnccn1)CC2", "Percent Effect": -179},
      {"smiles": "CCN(CC)CCNC(=O)CCc1c(C)nn(-c2ccc(Cl)cc2)c1C", "Percent Effect": 7.92},
      {"smiles": "O=C1N(CC2CC2)CCC12CCN(c1ncccn1)CC2", "Percent Effect": 24.4},
      {"smiles": "COc1ccccc1C1CC(=O)Nc2c1c(=O)[nH]n2C(C)C", "note": "(stereo unspecified)", "Percent Effect": 16.5},
      {"smiles": "Cc1cc(C)n(CC(=O)N2C[C@@H]3CC[C@H](C2)N(CC2CCC2)C3)c(=O)n1", "Percent Effect": 57.1},
      {"smiles": "COC(=O)N1C[C@H]2CC[C@@H]1CN(Cc1cscn1)C2", "Percent Effect": 22.9},
      {"smiles": "CCN1CCO[C@@H]2CN(C(=O)c3ccc4[nH]ccc4c3)CC[C@@H]2C1", "Percent Effect": 26},
      {"smiles": "O=C(c1ccc2[nH]ccc2c1)N1CCn2cnc(COCC3CC3)c2C1", "Percent Effect": 61.2},
      {"smiles": "Cc1csc([C@@H]2C[C@@H]3CCN(C(=O)c4cc(C)on4)C[C@H]3O2)n1", "Percent Effect": 18.4},
      {"smiles": "O=C1CCC(C(=O)Nc2ccc(=O)n(Cc3ccc(Cl)c(Cl)c3)c2)N1", "note": "(stereo unspecified)", "Percent Effect": 95.2},
      {"smiles": "O=C(c1cccc(F)c1)N1CC[C@@H]2CN(c3ncccn3)CCO[C@@H]2C1", "Percent Effect": 6},
      {"smiles": "Cc1nccn1CCCn1cncc1-c1ccc2c(c1)CC(C)N2C", "note": "(stereo unspecified)", "Percent Effect": 65.8},
      {"smiles": "Cc1nc(CN2C[C@@H]3CN(C(=O)c4cnccn4)C[C@@H]3C2=O)cs1", "Percent Effect": 2.94},
      {"smiles": "Cc1nnc(NCCc2coc(-c3ccccc3)n2)c(C#N)c1C", "Percent Effect": 51.4},
      {"smiles": "COc1ccc(NC(=O)CCC(C)C)c(N2CCN(C(C)=O)CC2)n1", "Percent Effect": 11.6},
      {"smiles": "Cc1cccc(S(=O)(=O)N2CC[C@H]3CO[C@H](CN(C)C)[C@H]3C2)c1", "Percent Effect": 0.917},
      {"smiles": "Fc1ccc(N2CCC3(CC2)CC(OCc2cccnc2)CO3)cc1", "note": "(stereo unspecified)", "Percent Effect": 56.1},
      {"smiles": "Cc1ccc(CN2C[C@@H]3CN(CC4CCOCC4)CCO[C@@H]3C2)s1", "Percent Effect": 19},
      {"smiles": "COc1cccc(N2CCN(Cc3cccc(CCN)c3)CC2=O)c1", "Percent Effect": 60.7},
      {"smiles": "O=C([C@H]1COC[C@H]2CN(CC3CC3)C[C@H]21)N1CCOCC1", "Percent Effect": 10.3},
      {"smiles": "COCCN(C(=O)c1cnccn1)c1nc2c(s1)CCc1c-2cnn1C", "Percent Effect": 51},
      {"smiles": "Cn1cccc1C(=O)N[C@@H]1CN(Cc2cccs2)[C@@H]2COC[C@@H]21", "Percent Effect": 5.71},
      {"smiles": "COC[C@@H]1CC[C@H]2[C@H](CCN2S(=O)(=O)c2cccc(F)c2)O1", "Percent Effect": 2.65},
      {"smiles": "Cc1cc(=O)n(C)cc1NC(=O)CC1CCC1", "Percent Effect": 75},
      {"smiles": "CCc1ccc(NC(=O)N2C[C@H]3CC[C@@]4(N=C(C)N(C)C4=O)[C@H]3C2)cc1", "Percent Effect": 24.7},
      {"smiles": "Cc1ncsc1CNc1cccc(OCCN2CCCC2)c1", "Percent Effect": 25.2},
      {"smiles": "CN1CC2(CCN(C(=O)c3ccc(=O)n(C)c3)CC2)CC1=O", "Percent Effect": -38.8},
      {"smiles": "Cc1noc(C)c1CNc1c(N2CCCC2)cccc1N1CCCC1", "Percent Effect": 84},
      {"smiles": "Cn1nc2c(cc1=O)CN(CCc1nc3ccccc3c(=O)[nH]1)CC2", "Percent Effect": 53.9},
      {"smiles": "CN(C)CCN1CCO[C@H]2CCN(C(=O)c3cccs3)CC[C@@H]21", "Percent Effect": 15.4},
      {"smiles": "CC(C)CCN1N=C(C(=O)N2CCCCCC2)S(=O)(=O)c2ccccc21", "Percent Effect": 10.2},
      {"smiles": "CCn1nnc2c1C(COC)CN(Cc1cccs1)C2", "note": "(stereo unspecified)", "Percent Effect": 13.5},
      {"smiles": "Cc1n[nH]c(C)c1-c1cc(-c2cc[nH]c2)nc(N)c1C#N", "Percent Effect": 31.9},
      {"smiles": "COC(=O)c1ccc(OC)c(Cn2cc(Br)cn2)c1", "Percent Effect": 1.12},
      {"smiles": "Cc1nccc([C@@H]2C[C@@H]3CCN(S(C)(=O)=O)C[C@H]3O2)n1", "Percent Effect": 22.6},
      {"smiles": "C=Cc1cccc(CN2C[C@H]3CC[C@@H]2CN(Cc2c(C)noc2C)C3)c1", "Percent Effect": 27.4},
      {"smiles": "Cn1cc(NS(=O)(=O)c2ccc(F)c(F)c2)ccc1=O", "Percent Effect": 47.3},
      {"smiles": "CCCn1nc2c(cc1=O)CN(CC1CCCCO1)CC2", "note": "(stereo unspecified)", "Percent Effect": 79.5},
      {"smiles": "Nc1cccnc1N1CCN(c2ccccc2)CC1", "Percent Effect": 8.33},
      {"smiles": "CO[C@@H]1CC[C@H]2[C@H]1OCCN2Cc1ccc(F)c(F)c1", "Percent Effect": 8.33},
      {"smiles": "Cc1ccc(CN2CC[C@@H]3OCCN(Cc4ccncc4)[C@H]3CC2)s1", "Percent Effect": 15.1},
      {"smiles": "Cn1ccc2c(-c3cc(N4CCCCC4)ncn3)ccnc21", "Percent Effect": 54.8},
      {"smiles": "CC1=C(C#N)C(=O)NC(=O)/C1=C\\c1c(C)nn(-c2ccccc2)c1O", "Percent Effect": 43.3},
      {"smiles": "Cc1cc(N2CCN(CCO)CC2)nc(-c2ccncc2)n1", "Percent Effect": 20},
      {"smiles": "CC(C)OCCN1CCc2cncnc2C1", "Percent Effect": 37.1},
      {"smiles": "Cc1cnc(C(=O)N2C[C@H]3CN(Cc4cccs4)C[C@H]3C2)cn1", "Percent Effect": -3.19},
      {"smiles": "CC(CCc1cccn1C)NC(=O)Nc1cccn(C)c1=O", "note": "(stereo unspecified)", "Percent Effect": 38.4},
      {"smiles": "COc1ccc(C)cc1CN1CCC(c2cc3ncccc3cn2)CC1", "Percent Effect": 60.6},
      {"smiles": "Cc1n[nH]c(CN2CCN(Cc3ccccc3)[C@@H]3CS(=O)(=O)C[C@@H]32)n1", "Percent Effect": 32},
      {"smiles": "O=C1CC(c2ccccc2Br)c2sc(N3CCOCC3)nc2N1", "note": "(stereo unspecified)", "Percent Effect": 87.5},
      {"smiles": "O=S1(=O)C[C@@H]2[C@H](C1)N(S(=O)(=O)N1CCCC1)CCN2Cc1ccccc1", "Percent Effect": 19.2},
      {"smiles": "COCCN1C[C@@H]2CN(Cc3ccc(C)s3)CCC[C@]2(C(=O)O)C1", "Percent Effect": -8.18},
      {"smiles": "CN(C)S(=O)(=O)N1CC[C@]2(O)CCN(CCCc3cccnc3)C[C@@H]2C1", "Percent Effect": 18.4},
      {"smiles": "O=C(CCO)N1CCC2(CCc3ccc(-c4ccoc4)cc32)CC1", "Percent Effect": 22.4},
      {"smiles": "Cn1ccnc1CN1C(=O)CO[C@H]2CN(CCCc3ccccc3)C[C@H]21", "Percent Effect": 17.6},
      {"smiles": "COc1ccc(C2CCCN2c2nnc(C)s2)c(OC)c1", "note": "(stereo unspecified)", "Percent Effect": 6.25},
      {"smiles": "Cc1ccc(F)cc1CC(=O)N1CC[C@@]2(O)CCNC[C@H]2C1", "Percent Effect": 4.92},
      {"smiles": "Cn1nc2c(cc1=O)CN(CC(=O)Nc1nncs1)CC2", "Percent Effect": 6.06},
      {"smiles": "COCc1nc2cc(NCc3ccc(CO)o3)ccc2o1", "Percent Effect": 86.6},
      {"smiles": "NC(=O)N1C[C@H](NC(=O)c2cscn2)[C@@H]2OCCC[C@@H]21", "Percent Effect": 13.6},
      {"smiles": "CC(C)Oc1ncccc1CNC(=O)N1CCC1c1ccccc1", "note": "(stereo unspecified)", "Percent Effect": 16.8},
      {"smiles": "Cn1ccc(C(=O)N2C[C@H]3CCC[C@@]3(COCc3cccnc3)C2)n1", "Percent Effect": 7.96},
      {"smiles": "O=C1O[C@@H]2CN(Cc3cc4ccccc4o3)C[C@@H]2N1Cc1ccccn1", "Percent Effect": 0},
      {"smiles": "O=C(Nc1ccc(CCN2CCSCC2)cc1)NC1CC1", "Percent Effect": 16.4},
      {"smiles": "Cn1cc(Br)cc(NC(=O)CC(C)(C)C)c1=O", "Percent Effect": 95},
      {"smiles": "COc1cc(N2C[C@H]3CN(C(=O)c4cnccn4)C[C@H]3C2)ncn1", "Percent Effect": 5.26},
      {"smiles": "COCCN1C(=O)C[C@H]2[C@H]1CCN2C(=O)c1ccc[nH]1", "Percent Effect": 22.6},
      {"smiles": "c1cc(-c2ccc3c(c2)C2(CCNCC2)CC3)ccn1", "Percent Effect": 13.8},
      {"smiles": "CCCN(C(=O)c1ccc(-n2ccnn2)cc1)c1cccnc1", "Percent Effect": 11.1},
      {"smiles": "Cn1cc(C(=O)N2CCN(c3ccccc3)CC2)ccc1=O", "Percent Effect": 11},
      {"smiles": "Cc1cc(F)ccc1NC(=O)Cn1cc(C(=O)O)ccc1=O", "Percent Effect": 21.7},
      {"smiles": "CS(=O)(=O)CCn1ccc(NC(=O)Cc2cccc(Cl)c2)n1", "Percent Effect": 15.3},
      {"smiles": "CCN(Cc1nc2c(cnn2C)c(=O)[nH]1)Cc1ccco1", "Percent Effect": 15.7}
    ]}
  ]
}
